The nature of experiment [1]: CEETOX_H295R_11DCORT_noMTC: CeeTox H295R High-throughput Steroidogenesis Assay for 11-Deoxycortisol (11DCORT), maximum tolerated concentration (MTC) filtered results only (AID 2283911). Particulars: actives raise or lower the signal. A digest of the protocol:
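H295R, OECD 456-based; 10 uM forskolin 48 h → compound (0.1% DMSO) 48 h → medium extracted, 11DCORT by LC-MS/MS. Gain/loss vs DMSO control, all concentrations kept regardless of MTT viability.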

Experiment [2] is described as follows: CEETOX_H295R_OHPREG_noMTC: CeeTox H295R High-throughput Steroidogenesis Assay for OH-Pregnenolone (OHPREG), maximum tolerated concentration (MTC) filtered results only (AID 2283912). The note with it: actives raise or lower the signal. A digest of the protocol: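 Steroidogenesis in H295R cells (OECD 456, modified): after 48 h forskolin priming and 48 h chemical treatment, secreted 17alpha-hydroxypregnenolone is measured by HPLC-MS/MS. Activity is fitted in both directions against DMSO; concentrations are not filtered by MTT-based MTC.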

A short description of experiment [3]: CEETOX_H295R_OHPROG_noMTC: CeeTox H295R High-throughput Steroidogenesis Assay for OH-Progesterone (OHPROG), maximum tolerated concentration (MTC) filtered results only (AID 2283914). Particulars: actives raise or lower the signal. The essentials:
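Forskolin 10 uM, 48 h prestim → test cmpd in DMSO (0.1% final), 48 h → medium MTBE extraction → LC-MS/MS quant of 17alpha-OH-progesterone. Bidirectional fit vs DMSO; no MTT-based MTC filtering.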

Experiment [4] is described as follows: CEETOX_H295R_CORTISOL_noMTC: CeeTox H295R High-throughput Steroidogenesis Assay for Cortisol, maximum tolerated concentration (MTC) filtered results only (AID 2283916). The note with it: actives raise or lower the signal. A digest of the protocol: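 Cortisol secretion measured by LC-MS/MS after 48 h chemical treatment (final 0.1% DMSO) of forskolin-primed (10 uM, 48 h) H295R cells; gain or loss fitted relative to DMSO, without maximum-tolerated-concentration filtering.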

Experiment [5] can be described thus: CEETOX_H295R_CORTIC_noMTC: CeeTox H295R High-throughput Steroidogenesis Assay for Corticosterone (CORTIC), maximum tolerated concentration (MTC) filtered results only (AID 2283917). The note with it: actives raise or lower the signal. A digest of the protocol:
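Following OECD 456 with minor changes, H295R cultures received 10 uM forskolin for 48 h, then test chemical at 0.1% DMSO for 48 h. Media steroids were extracted and measured by LC-MS/MS.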

Experiment [6] can be described thus: CEETOX_H295R_DOC_noMTC: CeeTox H295R High-throughput Steroidogenesis Assay for DOC, maximum tolerated concentration (MTC) filtered results only (AID 2283918). Particulars: actives raise or lower the signal. The essentials: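 11-Deoxycorticosterone secreted by human adrenal H295R cells quantified by HPLC-MS/MS after 48 h chemical exposure (0.1% DMSO), following 48 h 10 uM forskolin prestimulation. Concentrations not filtered by MTT-derived MTC; bidirectional fitting.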

The nature of experiment [7]: CEETOX_H295R_PROG_noMTC: CeeTox H295R High-throughput Steroidogenesis Assay for Progesterone (PROG), maximum tolerated concentration (MTC) filtered results only (AID 2283920). The note with it: actives raise or lower the signal. The essentials: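 H295R cells; forskolin 10 uM x 48 h prestim; test cpd 48 h, 0.1% DMSO final; media progesterone via LC-MS/MS; bidirectional fit vs DMSO; no MTT-based MTC filter applied.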

Experiment [8] in a line: CEETOX_H295R_ANDR_noMTC: CeeTox H295R High-throughput Steroidogenesis Assay for Androstenedione (ANDR), maximum tolerated concentration (MTC) filtered results only (AID 2283915). Particulars: actives raise or lower the signal. The essentials:
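H295R cells, passage 10 or below, prestimulated 48 h with 10 uM forskolin, then exposed 48 h to chemical in 0.1% DMSO. Medium androstenedione extracted with MTBE, quantified by HPLC-MS/MS; concentrations not MTC-filtered; bidirectional fit versus DMSO.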

The nature of experiment [9]: CEETOX_H295R_ESTRADIOL_noMTC: CeeTox H295R High-throughput Steroidogenesis Assay for Estradiol, maximum tolerated concentration (MTC) filtered results only (AID 2283919). Particulars: actives raise or lower the signal. The essentials: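 H295R human adrenal cells pre-stimulated 48 h with 10 uM forskolin, then exposed 48 h to chemical (0.1% DMSO final). Estradiol in medium measured by HPLC-MS/MS after MTBE extraction and dansyl derivatization; bidirectional fit versus DMSO, concentrations not MTT-filtered.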

Experiment [10] can be described thus: CEETOX_H295R_ESTRONE_noMTC: CeeTox H295R High-throughput Steroidogenesis Assay for Estrone, maximum tolerated concentration (MTC) filtered results only (AID 2283921). The note with it: actives raise or lower the signal. The essentials: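 H295R cells prestimulated 48 h with 10 uM forskolin, then exposed 48 h to chemical in 0.1% DMSO; medium estrone measured by HPLC-MS/MS after MTBE extraction and dansyl derivatization, fitted bidirectionally versus DMSO without MTT-based MTC filtering.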

Experiment [11] can be described thus: CEETOX_H295R_TESTO_noMTC: CeeTox H295R High-throughput Steroidogenesis Assay for Testosterone (TESTO), maximum tolerated concentration (MTC) filtered results only (AID 2283924). Particulars: actives raise or lower the signal. A digest of the protocol: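 H295R cells prestimulated 48 h with 10 uM forskolin, then exposed 48 h to chemicals in 0.1% DMSO final. Testosterone in medium quantified by MTBE extraction and HPLC-MS/MS; bidirectional fit versus DMSO, concentrations […] filtered by MTT-based maximum tolerated concentration.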

The nature of experiment [12]: CPHEA_Stoker_NIS_Cytotoxicity: Cytotoxicity Assessment for CPHEA's Radioactive Iodide Uptake (RAIU) Assay for Sodium/Iodide Symporter (NIS) Inhibition, Stoker and Laws Labs (AID 2283897; active means hit-call score of the fitted dose curve at least 0.9, where 1 is the maximum;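 on AC50: active means loss of ATP signal versus DMSO meaning cytotoxicity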). The essentials:
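hNIS-HEK293T-EPA human kidney cells were exposed for 2 hours at room temperature to test chemicals (0.001–100uM, 0.5% final DMSO) in HEPES-buffered HBSS, pH 7.4. Viability was read as ATP content by luciferase bioluminescence, loss of signal versus DMSO.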

Experiment [13] has as its target PGR (gene 5241) (UniProt P06401). The experiment is described as follows: TOX21_PR_BLA_Followup_Agonist_ratio: Tox21 HEK293 Progesterone Receptor (PR) Agonism Beta-lactamase Follow-Up Assay, Ratio (AID 2283933; active means hit-call score of the fitted dose curve at least 0.9, where 1 is the maximum). The essentials: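 PR-UAS-bla HEK293T cells in medium with 2% charcoal-stripped FBS were dosed after 6 h plating and incubated 16 h at 37C. LiveBLAzer FRET substrate was added for 2 h at room temperature. Cleaved/uncleaved substrate ratio fitted against DMSO; CellTiter-Glo viability run in the same wells.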

For experiment [14] the target is unchanged. The experiment is described as follows: TOX21_PR_BLA_Followup_Antagonist_ratio: Tox21 HEK293 Progesterone Receptor (PR) Antagonism Beta-lactamase Follow-Up Assay, Ratio (AID 2283934; active means hit-call score of the fitted dose curve at least 0.9, where 1 is the maximum). The essentials: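 PR-UAS-bla HEK293T cells, 3,000/well in 2% charcoal-stripped FBS, given compound plus 1nM R5020 agonist for 16 hr at 37C. Beta-lactamase FRET substrate 2 hours, ratio cleaved/uncleaved fluorescence; viability by CellTiter-Glo in same wells.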

Experiment [15] is described as follows: TOX21_PR_BLA_Followup_Agonist_viability: Viability Assessment in the Tox21 HEK293 Progesterone Receptor (PR) Agonism Beta-lactamase Follow-Up Assay (AID 2283935; active means hit-call score of the fitted dose curve at least 0.9, where 1 is the maximum;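 further: signal loss means lower viability so actives are cytotoxic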). The essentials:
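PR-UAS-bla HEK293T cells in 2% charcoal-stripped FBS medium, plated 6 hr before compound addition, exposed 16 hr at 37C. Viability read by CellTiter-Glo ATP luminescence after 30 min at room temperature, in the same wells as the beta-lactamase readout.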

Experiment [16] in a line: TOX21_PR_BLA_Followup_Antagonist_viability: Viability Assessment in the Tox21 HEK293 Progesterone Receptor (PR) Antagonism Beta-lactamase Follow-Up Assay (AID 2283936; active means hit-call score of the fitted dose curve at least 0.9, where 1 is the maximum;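 further: hits lower the luminescence signal meaning cytotoxicity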). The essentials:
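PR-UAS-bla HEK293T cells (3,000/well, 2% charcoal-stripped FBS) given compound plus R5020 agonist, 16 h at 37C. CellTiter-Glo added after bla read, 30 min at room temperature; luminescence loss indicates cytotoxicity.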

The target in experiment [17] is PGR (gene 5241) (UniProt P06401). As to the kind of experiment: TOX21_PR_LUC_Followup_Agonist: Tox21 HEK293 Progesterone Receptor (PR) Agonism Luciferase Follow-Up Assay (AID 2283937). The essentials:
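HEK293-PR-A-luc cells, conditioned 5 days in 10% charcoal-stripped FBS medium, seeded 3,000/well for 5 h, then compound-treated 16 h at 37C. ONE-Glo luminescence read after 30 min at room temperature; gain of signal versus DMSO.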

For experiment [18] the target is unchanged. As to the kind of experiment: TOX21_PR_LUC_Followup_Antagonist: Tox21 HEK293 Progesterone Receptor (PR) Antagonism Luciferase Follow-Up Assay (AID 2283938; active means hit-call score of the fitted dose curve at least 0.9, where 1 is the maximum;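 further: curve fitted upward as signal gain over DMSO baseline despite antagonist label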). The essentials:
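Luminescence from ONE-Glo reagent, measured after 30 min at room temperature, served as readout. Cells (HEK293 carrying PR-A-luc) had been treated 16 h at 37C with DMSO-dissolved compounds. Activity was fitted against DMSO controls.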

Experiment [19] can be described thus: TOX21_PR_LUC_Followup_Antagonist_viability: Viability Assessment in the Tox21 HEK293 Progesterone Receptor (PR) Antagonism Luciferase Follow-Up Assay (AID 2283940; active means hit-call score of the fitted dose curve at least 0.9, where 1 is the maximum). A digest of the protocol: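 HEK293-PR-A-luc cells kept in charcoal-stripped FBS medium were plated 5 h before compound addition, then exposed 16 h at 37C; viability read as cellular ATP by luciferase luminescence, loss of signal indicating cytotoxicity.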

Results filed as inconclusive are left out. The source made the active and inactive calls. How the source made its calls, unless noted: active means hit-call score of the fitted dose curve at least 0.9, where 1 is the maximum; inactive means score below 0.9.

Chain of PGR (gene 5241) (P06401 whole entry, looked up): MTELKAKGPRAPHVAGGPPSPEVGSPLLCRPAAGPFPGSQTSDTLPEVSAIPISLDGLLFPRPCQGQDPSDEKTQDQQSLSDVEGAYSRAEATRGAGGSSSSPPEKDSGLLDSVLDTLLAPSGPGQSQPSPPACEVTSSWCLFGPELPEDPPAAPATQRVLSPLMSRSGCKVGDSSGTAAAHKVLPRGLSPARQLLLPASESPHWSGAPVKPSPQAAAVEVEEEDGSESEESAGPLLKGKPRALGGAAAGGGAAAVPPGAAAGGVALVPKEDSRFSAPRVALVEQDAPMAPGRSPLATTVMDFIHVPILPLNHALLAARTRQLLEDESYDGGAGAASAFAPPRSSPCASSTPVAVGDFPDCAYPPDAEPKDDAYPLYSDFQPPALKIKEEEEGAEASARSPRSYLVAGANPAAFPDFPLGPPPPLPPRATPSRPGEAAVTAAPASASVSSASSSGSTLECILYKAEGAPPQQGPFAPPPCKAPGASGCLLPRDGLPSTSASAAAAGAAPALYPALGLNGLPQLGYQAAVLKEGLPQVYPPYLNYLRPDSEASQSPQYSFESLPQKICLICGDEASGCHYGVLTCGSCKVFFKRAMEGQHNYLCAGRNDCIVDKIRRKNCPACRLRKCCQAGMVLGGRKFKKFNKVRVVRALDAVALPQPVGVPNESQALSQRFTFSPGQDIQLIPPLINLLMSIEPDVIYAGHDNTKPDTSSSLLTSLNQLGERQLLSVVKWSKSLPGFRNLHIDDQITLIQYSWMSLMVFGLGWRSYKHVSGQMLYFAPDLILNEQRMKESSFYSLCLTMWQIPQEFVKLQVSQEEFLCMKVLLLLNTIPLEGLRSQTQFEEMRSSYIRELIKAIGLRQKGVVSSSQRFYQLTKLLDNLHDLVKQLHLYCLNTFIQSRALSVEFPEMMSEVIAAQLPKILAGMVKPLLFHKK

With `N#Cc1ccc(C2CCCc3cncn32)cc1` (stereo unspecified), the compound was classed as inactive in [1], in experiment [2] and in [7]. The half-maximal activity concentration (AC50) in experiment [3] was 2.31 µM (active); in [4], 2.52 µM (active); in [5] it was 1.44 µM (active); in experiment [6], 1.98 µM (active).

Regarding `N#Cc1ccc(C(c2ccc(C#N)cc2)n2cncn2)cc1`, the result in experiment [1], in [2], in [3], in [8], in experiment [5] and in experiment [6] was inactive. In addition, the compound was called inactive in experiment [7] and in experiment [11]. In addition, the concentration at half-maximal activity (AC50) in experiment [4] is 4.92 µM (active); in experiment [9], 0.0183 µM (active); in experiment [10], 0.0263 µM (active).

`CCCC=C(C=O)CC`: the compound was called inactive in experiment [1], in experiment [2], in [3], in experiment [4], in experiment [5] and in experiment [6]. Also, the outcome in [9], in [7] and in experiment [10] was inactive.

Take `C/C=C/C=C/CCCCCCCO`: in experiment [12], the result was inactive.

Take `O=C(O)c1cc(O)c2ccccc2c1O`: in [12], the result was inactive.

On to `CCCCC/C=C\C/C=C\CCCCCCCC(=O)O`, for which the AC50 in [12] was 80.1 µM (active).

Turning to `CCCCC1C(=O)N(c2ccccc2)N(c2ccccc2)C1=O`, the compound was classed as inactive in experiment [1], in [2], in [4], in experiment [5], in experiment [6] and in [10]. Also, the AC50 in [7] was 38.7 µM (active).

In the case of `Oc1ccc(-c2ccccc2)c(Cl)c1`, the outcome in [12], in [13], in experiment [15], in experiment [16], in experiment [17] and in experiment [19] was inactive. For the same compound, the half-maximal activity concentration (AC50) in experiment [14] was 25.7 µM (active); in [18], 29.7 µM (active).

Turning to `C=CCOC(=O)c1ccc(C(=O)OCC=C)c(C(=O)OCC=C)c1`, in experiment [12], the outcome was inactive.

As for `CC(C)c1ccc(O)c(C(C)C)c1`, the outcome in [12], in [1], in [2], in experiment [3], in [4] and in experiment [6] was inactive. Moreover, the outcome in experiment [9], in experiment [7] and in experiment [10] was inactive. Further, the AC50 in experiment [5] is 31.2 µM (active).

For the origin of these results see PubChem BioAssay (EPA / NIEHS).
